# Bioassay records: PubChem, National Center for Advancing Translational Sciences (NCATS)
# D2 ag-1 – agonists of human D2 dopamine receptor; 340,000 compounds, 0.53% hits; activation, % at 2 µM; HEK293 T-REx D2 cells, calcium flux agonist mode; P14416; AID 485358;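 active = activation over 3 SD above normal in the single-dose calcium agonist read, cut at about 30% in these data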; note: 0% is about no effect
# Target sequence (P14416 whole entry, looked up): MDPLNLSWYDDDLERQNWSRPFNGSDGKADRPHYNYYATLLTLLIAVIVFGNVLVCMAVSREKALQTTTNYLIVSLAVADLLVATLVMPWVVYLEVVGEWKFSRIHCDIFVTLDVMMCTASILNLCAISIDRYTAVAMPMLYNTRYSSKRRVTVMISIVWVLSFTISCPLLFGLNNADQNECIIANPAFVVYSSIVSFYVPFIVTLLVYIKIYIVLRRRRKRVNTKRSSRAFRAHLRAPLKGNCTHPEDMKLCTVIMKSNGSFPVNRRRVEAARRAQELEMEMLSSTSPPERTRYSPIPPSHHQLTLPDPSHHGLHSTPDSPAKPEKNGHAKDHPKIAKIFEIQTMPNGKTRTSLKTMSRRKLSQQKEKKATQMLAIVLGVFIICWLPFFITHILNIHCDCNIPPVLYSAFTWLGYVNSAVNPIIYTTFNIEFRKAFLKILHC
#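 In this primary screen, compounds producing a positive calcium signal within 180 s of addition to tetracycline-induced, force-coupled HEK293 Trex D2 cells are flagged; cells are dye-loaded with a no-wash calcium kit beforehand.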
# D2 ag-2 – activates the human D2 dopamine receptor. DiscoveRx PathHunter D2 beta-arrestin, luminescence, 90 min; 100% = 57 uM dopamine signal. 360,000 compounds, 0.084% hits. P14416. activation, % (concentration not given with the values). AID 624465; in the data active = activation above about 40%; inconclusive = between about 15% and that limit
#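 DiscoveRx PathHunter D2 beta-arrestin cells (2,100/well) attached overnight, then compound-stimulated 90 min at 37 C in HBSS/10 mM HEPES/0.1% Tween-20 buffer; beta-galactosidase complementation read by luminescence after 1 h at ambient temperature. Dopamine 57 uM final (EC100) as control.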
# D2 PAM-1 – positively modulates the human D2 dopamine receptor allosterically; HEK293 T-REx D2, calcium flux, EC20 dopamine potentiation; potentiation, % at 10 µM; 340,000 compounds, 0.34% hits;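 active = potentiation over 3 SD above the plate norm, cut at about 30% in these data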; note: 0% is about no effect
#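 Tetracycline-induced Hek293 Trex D2 cells, force-coupled to calcium, loaded with no-wash calcium dye. Compound added with 180 s kinetic read for agonism, then EC20 dopamine and a further 180 s read for potentiation.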
# D2 PAM-2 – positive allosteric modulators of human D2 dopamine receptor; DiscoveRx D2 beta-arrestin cells, luminescence, 90 min; 100% = 57 uM dopamine signal; 360,000 compounds, 0.23% hits; P14416; potentiation, % (test concentration not listed); AID 624464; in the data active = potentiation above about 50%; inconclusive = mostly about 30% to 49%
#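 PathHunter D2 cells, attached overnight at 37 deg C, received compound in DMSO plus dopamine at EC20 (50 nM final) for 90 min at 37 deg C. Beta-arrestin recruitment was read as luminescence after 1 h with detection reagent at ambient temperature.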
# D2 antag – antagonists of human D2 dopamine receptor. inhibition, % at 10 µM. 340,000 compounds, 2% hits. AID 485344. HEK293 TREx D2 cells, calcium flux, dopamine EC80. P14416; in the data active = inhibition above about 30%; inactive = below that, where a call was filed; note: 0% is about no effect
#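 Read-out: kinetic calcium fluorescence (1 cycle/s) in inducible HEK293 T-REx D2 cells after an EC80 dopamine addition that followed 180 s compound preincubation. Loss of the dopamine response indicates antagonism.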
# D3 ag – confirmation of human D3 dopamine receptor agonists, beta-arrestin; shares compounds with D2 ag-1; Potency, µM (series often up to 76.9 µM), for the others: top-dose activation, actives largely listed as activators; DiscoveRx D3 beta-arrestin cells, luminescence, 90 min; 2,300 compounds, 4% hits;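 note: potency is the fitted concentration of half-maximal effect; 100% = dopamine control response; nearly all actives have a fitted effect of over 70% in size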
# D2 ag-3 – activates human D2 dopamine receptor in D3 counterscreen. DiscoveRx PathHunter D2 beta-arrestin, luminescence, 90 min; response scale: percent relative to full dopamine signal. 2,300 compounds, 5.9% hits. Potency, µM (highest dose often 76.9 µM), for the others: at the highest dose activation, most hits filed as activators. shares compounds with D2 ag-1. AID 720507; note: potency is the fitted concentration of half-maximal effect; % of control where 0% means no effect; nearly all actives have a fitted effect of over 70% in size
# Active calls of the source: *; ? = inconclusive; · = no result shown. Only some compounds are listed: those with a hit (about 2.4% of all), similar ones and a draw of the others. Unless noted, calls come from the whole dose curve; as a rule, active = well fitted activation curve with a large enough effect; inconclusive = small, poorly fitted or top-dose-only effect; inactive = flat fitted curve, though single readings scatter.
SMILES,D2 ag-1,D2 ag-2,D2 PAM-1,D2 PAM-2,D2 antag,D3 ag,D2 ag-3
O=C(CN1CCN(c2ccccn2)CC1)Nc1ccccc1C(=O)Nc1ccccc1,1,2,9,12,-6,·,·
O=C(CCn1c(=O)c2cccn2c2ccc(F)cc21)NCCc1ccccc1Cl,0,·,5,·,·,·,·
FC(F)(F)c1cccc(NC(=S)N2CCN(c3ccccn3)CC2)c1,24,-5,-12,-7,2,4%,4%
CCOC(=O)c1ccc2c(c1)N(C)C(=O)c1ccccc1S2,1,-2,-1,-3,-2,·,·
COC(=O)c1cc2occc2n1Cc1nc(-c2cccc(Br)c2)oc1C,0,·,-11,·,·,·,·
CC(=O)c1ccc(OCC(O)CN2CCN(Cc3ccccc3)CC2)cc1 (stereo not given),9,-7,-3,-3,17,-21%,4%
O=[N+]([O-])c1ccc(CN2CCN(c3ncccn3)CC2)cc1,83*,49*,-27,?,85*,?,18µM*
COCCn1c(SCC(=O)NCc2ccc3c(c2)OCO3)nnc1C(C)C,1,-2,0,-3,-18,·,·
O=C(c1cc(COc2c(F)cccc2F)on1)N1CCC(c2ccccc2F)C1 (stereo not given),1,-5,-11,-3,-6,·,·
COc1cccc2c1cc1c(=O)n(CC(=O)N3CCC(C)CC3)nc(C)n12,·,?,-9,12,·,-4%,?
Cc1ccc(OCC(=O)Nc2ccc3c(c2)nc(CCN2CCN(c4ccccn4)CC2)n3C)cc1,·,2,·,-25,·,·,·
CC1(C)CC(=O)C(N=Nc2ccc3ncsc3c2)=C(O)C1,0,-5,-7,1,7,·,·
CC(=O)NC(c1cc(Cl)c2cccnc2c1O)C1CC1 (stereo not given),-1,·,3,·,-17,-31%,-6%
CC(C)(CO)NS(=O)(=O)c1ccc2c(c1)Cc1cc(S(=O)(=O)NC(C)(C)CO)ccc1-2,-2,6,-3,-4,22,13%,3%
CCOC(=O)N1CCN(Cc2nc3cc(NC(=O)c4ccc(F)cc4)ccc3n2C(C)C)CC1,·,·,15,·,·,·,·
Cc1ccc(-n2nnnc2SCC(=O)c2c(N)n(C3CC3)c(=O)[nH]c2=O)c(C)c1,1,0,0,1,-8,6%,-3%
O=C(/C=C/c1ccccc1Cl)N(c1ccccn1)C1CCCCC1,77*,?,-28,5,99*,9%,?
CC(=O)CC(C)(C)NC(C)=S,34*,-2,-16,-7,-8,-16%,-4%
Cc1cc(=O)oc(C)c1C(=O)N1CCN(Cc2ccc3c(c2)OCO3)CC1,0,4,7,-10,16,2%,16%
CC(CCc1ccccc1)NCc1ccncc1 (stereo not given),68*,?,-23,0,64*,?,?
O=C(c1ccc(Cl)c(S(=O)(=O)N2CCCCC2)c1)N1CCCC(C(F)(F)F)C1 (stereo not given),0,3,-6,-1,22,0%,0%
O=C(CCN1CCN(c2ccccc2F)CC1)Nc1cccc(F)c1,81*,-4,-24,-5,80*,?,?
CC(COc1ccccc1)NC(C)C(O)c1ccc(O)cc1 (stereo not given),77*,13,-27,-21,90*,2%,16%
COc1ccc(CNCCNC(=O)c2ccco2)c(OC)c1OC,48*,2,-15,-18,-6,-4%,-4%
COc1ccc(NC(=O)N2CCCCC2c2cccnc2)cc1 (stereo not given),-1,-1,14,1,23,·,·
SMILES,D2 ag-1,D2 ag-2,D2 PAM-1,D2 PAM-2,D2 antag,D3 ag,D2 ag-3
Cc1ccc(NC(=O)C2CCCN(c3ncnc4onc(C)c34)C2)cc1Cl (stereo not given),·,·,-5,·,·,·,·
Cc1ccc(S(=O)(=O)N2CCN(C(=O)COC(=O)/C=C/c3ccccc3)CC2)c(C)c1,1,0,12,-6,19,-8%,-4%
O=C(CC1SC(N2CCCC2)=NC1=O)Nc1ccc(C(=O)NCc2ccccc2F)cc1 (stereo not given),·,2,·,-1,·,·,·
CCOC(=O)CNC(=O)Cn1cnc2sc(C)c(S(=O)(=O)N3CCOCC3)c2c1=O,1,-7,8,-5,8,·,·
O=C(Nc1noc2ccccc12)c1ccc(F)cc1,-1,·,·,·,·,·,·
COc1cccc(C(=O)n2nc(-c3ccco3)nc2NCc2cccs2)c1,-1,·,-5,·,·,·,·
CC1CCC(NCCNC(=O)c2ccco2)CC1 (stereo not given),68*,-5,-22,-15,14,-18%,-7%
CCCSc1ncc(Cl)c(C(=O)Nc2ccc(S(=O)(=O)N3CCCCC3C)cc2)n1 (stereo not given),·,·,-4,·,·,·,·
O=C(CCN1CCN(c2ccccc2)CC1)NNC(=O)Cc1ccc(Br)cc1,77*,12,-23,-27,70*,-3%,24%
COC(=O)c1c(Oc2ccc(C(C)=O)cc2)nnc(-c2ccccc2)c1-c1ccccc1,0,·,5,·,·,·,·
COc1cc(CN2CCC(C(=O)N3CCN(c4ccccc4F)CC3)CC2)cc(OC)c1O,1,2,0,-13,34*,12%,11%
NC(=O)c1ccc(NC(=O)C2CCN(S(=O)(=O)Cc3ccccc3)CC2)cc1,1,·,·,·,·,·,·
O=C(O)c1cc2cc(S(=O)(=O)O)ccc2cc1O,·,0,·,11,·,·,·
COc1ccc(NC(=O)COc2coc(CN3CCN(c4ccccc4)CC3)cc2=O)cc1,50*,-2,-18,0,27,11%,28%
Cc1cc(=O)c2cc(C(=O)Nc3ccc(C)c(C)c3)ccc2[nH]1,1,·,11,·,·,·,·
COc1ccc(S(=O)(=O)NCCc2sc3nc(-c4ccc(C)cc4)nn3c2C)cc1C,1,·,-8,·,·,·,·
COc1ccc(/C=N\NC(=O)CCN2CCN(c3ccccc3)CC2)cc1OC,75*,3,-30,-27,56*,15%,21%
C=CCn1c(-c2ccc(OC)cc2)csc1=Nc1c(C)n(C)n(-c2ccccc2)c1=O,67*,?,-15,-25,54*,-8%,?
COc1ccccc1/C=N/NC(=O)c1ccc(NC(=O)c2ccccc2Br)cc1,63*,2,-19,2,0,12%,0%
Cc1cccc(NC(=O)N2CCc3ccccc3C2)c1C,26,-6,-6,-5,5,-13%,0%
COc1ccc(N2CCN(c3oc(/C=C/c4cc(OC)c(OC)c(OC)c4)nc3C#N)CC2)cc1,·,·,6,·,·,·,·
